Rows were chosen to be rich in hits. Some 31% of all compounds tested hit in one or more screens of this group.
CYP2C9 act – increases human cytochrome P450 2C9 activity. P11712. recombinant CYP2C9, luciferin-H conversion, luminescence; stronger effect = higher value; factor 1 = untreated enzyme, 0 = blocked. activation factor at 5 µM. 96,000 compounds, 1.4% hits. AID 1024;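 active = activation factor of 2 or more for CYP2C9 at a 5 µM dose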;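 note: 0 = sulfaphenazole-blocked wells and 1 = vehicle-only wells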
CYP2C19 inh – blocks human cytochrome P450 2C19; P33261; CYP2C19 Supersomes, luciferin-H EGE luminescence, 30 min; inhibition, % at 5 µM; 96,000 compounds, 21% hits;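 active = CYP2C19 inhibition above a set limit at 5 µM in the primary screen, cut at about 50% in these data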;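 note: plate controls were negative control wells for no effect and 2.5 mM tranylcypromine positive control for full effect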
Target sequence (P33261 whole entry, looked up): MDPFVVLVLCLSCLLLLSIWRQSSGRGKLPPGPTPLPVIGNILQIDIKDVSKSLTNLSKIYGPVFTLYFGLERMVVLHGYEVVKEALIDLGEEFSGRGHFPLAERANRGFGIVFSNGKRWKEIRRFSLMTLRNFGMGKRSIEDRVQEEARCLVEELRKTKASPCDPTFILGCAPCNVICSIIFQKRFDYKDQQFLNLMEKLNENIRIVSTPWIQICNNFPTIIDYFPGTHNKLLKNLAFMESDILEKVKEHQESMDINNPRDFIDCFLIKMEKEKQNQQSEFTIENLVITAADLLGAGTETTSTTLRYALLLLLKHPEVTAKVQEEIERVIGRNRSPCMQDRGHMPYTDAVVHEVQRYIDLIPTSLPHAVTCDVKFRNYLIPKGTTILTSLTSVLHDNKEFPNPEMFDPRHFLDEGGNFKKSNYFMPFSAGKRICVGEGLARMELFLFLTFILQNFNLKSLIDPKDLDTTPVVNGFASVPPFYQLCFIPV
CYP2C9 inhib – human CYP2C9 inhibition. P11712. CYP2C9 Supersomes, luciferin-H conversion, luminescence. inhibition, % at 5 µM. 96,000 compounds, 20% hits. AID 777;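 active = blocking of liver enzyme CYP2C9 beyond about 50% at 5 µM, limit read from the data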
CYP2C19 act – increases human CYP2C19 enzyme activity | recombinant CYP2C19, luciferin-H EGE luminescence; stronger effect = higher value; 0 = fully inhibited enzyme, 1 = untreated enzyme | activation factor at 5 µM | 96,000 tested, under 10 active | AID 1025;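 active = activation factor of at least 2 at 5 µM in the primary screen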;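 note: 0 = wells with 2.5 mM tranylcypromine and 1 = vehicle-only wells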
Numbers without * were called inactive.

CC1Oc2ccccc2N(CC(=O)c2cccc(Cl)c2)C1=O (stereo not drawn) was read as CYP2C9 act 0.1, CYP2C19 inh 96.9*, CYP2C9 inhib 92.8* and CYP2C19 act 0.
Screening Cn1c(NC(=O)c2cccs2)c(-c2cccs2)c(=O)c2ccccc21 returned CYP2C9 act 0.3, CYP2C19 inh 3.8, CYP2C9 inhib 66.8* and CYP2C19 act 1.
`Cc1nn(C(C)C(=O)N2CCc3ccccc3C2)c(=O)c2cc3occc3n12` (stereo not drawn) gave CYP2C9 act 1, CYP2C19 inh 51.9*, CYP2C9 inhib 3.6 and CYP2C19 act 0.5.
Screening Cc1nc2cc(CC(=O)O)ccc2o1 returned CYP2C9 act 1, CYP2C19 inh -8.0, CYP2C9 inhib -4.8 and CYP2C19 act 1.1.
`O=C(Cc1ccc(F)cc1)NCCc1ccccc1` gave CYP2C9 act 0.5, CYP2C19 inh 67.7*, CYP2C9 inhib 50.2* and CYP2C19 act 0.3.
Screening O=C(CSC1=NCCS1)NC1CCCC1 returned CYP2C9 act 1, CYP2C19 inh 26.1, CYP2C9 inhib 0.3 and CYP2C19 act 0.7.
For Cc1nnc(SCC(=O)NC2CCCCC2)n(N)c1=O the results were CYP2C9 act 1, CYP2C19 inh -19.0, CYP2C9 inhib -4.0 and CYP2C19 act 1.2.
For O=C(CSc1ccc(Cl)cc1)Nc1ccc(N2CCN(C(=O)c3ccco3)CC2)cc1 the results were CYP2C9 act 0.4, CYP2C19 inh 44.6, CYP2C9 inhib 63.8* and CYP2C19 act 0.6.
`COCC(C)n1c(C)cc(C(=O)COC(=O)c2c(NC(C)=O)sc(C)c2C)c1C` (stereo not drawn) gave CYP2C9 act 0.9, CYP2C19 inh 1.8, CYP2C9 inhib 13.1 and CYP2C19 act 1.
Cc1ccc(S(=O)(=O)N(CC(=O)NCCC2=CCCCC2)Cc2ccccc2)cc1 was read as CYP2C9 act 0.4, CYP2C19 inh 39.1, CYP2C9 inhib 56.7* and CYP2C19 act 0.6.
Screening CC(C)(C)c1nnc2sc(SCC(=O)N3CCCc4ccccc43)nn2c1=O returned CYP2C9 act 0.6, CYP2C19 inh 71.2*, CYP2C9 inhib 41.2 and CYP2C19 act 0.3.
Screening O=C(CN1C(=O)COCC1=O)N1CCOCC1 returned CYP2C9 act 0.9, CYP2C19 inh 2.8, CYP2C9 inhib 5.9 and CYP2C19 act 1.
Screening C=CCn1c(SC(C)C(=O)NCc2ccc3c(c2)OCO3)nc2scc(-c3ccccc3)c2c1=O (stereo not drawn) returned CYP2C9 act 0.2, CYP2C19 inh 75.6*, CYP2C9 inhib 79.9* and CYP2C19 act 0.2.
COC(=O)c1cc(NC(=O)CN(c2ccc3c(c2)OCO3)S(C)(=O)=O)ccc1Cl was read as CYP2C9 act 0.1, CYP2C19 inh 93.2*, CYP2C9 inhib 92.6* and CYP2C19 act 0.1.
O=C(OCc1ccc(Cl)c(Cl)c1)c1cnccn1 was read as CYP2C9 act 0.9, CYP2C19 inh 60.9*, CYP2C9 inhib 6.5 and CYP2C19 act 0.4.
`Cc1cc(F)ccc1NCc1cc2c(cc1[N+](=O)[O-])OCO2` gave CYP2C9 act 1, CYP2C19 inh 27.7, CYP2C9 inhib 2.3 and CYP2C19 act 0.7.
Screening CC(C)Cn1cc(C(=O)NC2CCN(Cc3ccccc3)CC2)c2c3ccccc3n(C)c2c1=O returned CYP2C9 act 0.8, CYP2C19 inh 57.3*, CYP2C9 inhib 19.0 and CYP2C19 act 0.4.
For CCc1ccc(-c2cc(C(=O)NN3CCOCC3)c3ccccc3n2)cc1 the results were CYP2C9 act 0.5, CYP2C19 inh 9.6, CYP2C9 inhib 53.8* and CYP2C19 act 0.9.
Screening CC1(C)N(O)CC(c2cccs2)=[N+]1[O-] returned CYP2C9 act 1.1, CYP2C19 inh -4.5, CYP2C9 inhib -6.7 and CYP2C19 act 1.
O=C(NC1(C(F)(F)F)NC(=O)N(C2CCCC2)C1=O)C1CC1 (stereo not drawn) was read as CYP2C9 act 1.1, CYP2C19 inh 4.1, CYP2C9 inhib -8.4 and CYP2C19 act 1.
For CCCCOCCCNC(=O)CCCOc1ccccc1 the results were CYP2C9 act 0.9, CYP2C19 inh 20.5, CYP2C9 inhib 11.3 and CYP2C19 act 0.8.
For COc1ccc(-n2ncc3c(NCc4ccccn4)ncnc32)cc1 the results were CYP2C9 act 0.5, CYP2C19 inh 60.9*, CYP2C9 inhib 53.1* and CYP2C19 act 0.4.
Screening COc1cccc(CN(C)C(=O)c2ccc(S(=O)(=O)N3CCCC3)cc2)c1OC returned CYP2C9 act 0.8, CYP2C19 inh 28.5, CYP2C9 inhib 20.4 and CYP2C19 act 0.7.
O=C(Cn1nnc2ccccc2c1=O)NCc1ccco1 was read as CYP2C9 act 0.8, CYP2C19 inh 2.3, CYP2C9 inhib 17.9 and CYP2C19 act 1.
Screening O=C1CCCN1CC(CN1CCOCC1)Sc1nc2ccccc2c(=O)n1-c1ccccc1 (stereo not drawn) returned CYP2C9 act 0.1, CYP2C19 inh 88.1*, CYP2C9 inhib 92.8* and CYP2C19 act 0.1.
For COc1ccc(-c2cnn3c4c(c(C)nc23)CCN4C(C)C)cc1OC the results were CYP2C9 act 0.9, CYP2C19 inh -7.7, CYP2C9 inhib 7.8 and CYP2C19 act 1.1.
`Cc1ccc(CC(=O)Nc2nc3ccccc3s2)cc1` gave CYP2C9 act 0.7, CYP2C19 inh 14.1, CYP2C9 inhib 34.1 and CYP2C19 act 0.9.
`Cc1ccc(C(=O)NNc2nc3ccccc3nc2C(F)(F)F)cc1` gave CYP2C9 act 1, CYP2C19 inh 28.5, CYP2C9 inhib 2.1 and CYP2C19 act 0.7.
CC(C)C(CO)NC(=O)CC(=O)NC(CO)C(C)C (stereo not drawn) was read as CYP2C9 act 0.9, CYP2C19 inh -0.2, CYP2C9 inhib 6.7 and CYP2C19 act 1.
Screening O=c1c2cnn(-c3ccccc3)c2ncn1Cc1cccc(Cl)c1 returned CYP2C9 act 1, CYP2C19 inh -10.3, CYP2C9 inhib 2.5 and CYP2C19 act 1.1.
For Cn1nnnc1SCCNCc1cccc2ccccc12 the results were CYP2C9 act 0.8, CYP2C19 inh 85.6*, CYP2C9 inhib 15.4 and CYP2C19 act 0.1.
CCC(C)Nc1nc(OC)nc(N(C)C#N)n1 (stereo not drawn) was read as CYP2C9 act 1.1, CYP2C19 inh 6.5, CYP2C9 inhib -9.6 and CYP2C19 act 0.9.
Screening CCOC(=O)c1sc2nc(N3CCOCC3)c3c(c2c1N)CCN(Cc1ccccc1)C3 returned CYP2C9 act 0.9, CYP2C19 inh -4.2, CYP2C9 inhib 8.6 and CYP2C19 act 1.
`O=C(Nc1ccc(Cl)cc1)[C@@H]1[C@@H]2C(=O)N(c3ccc(Cl)cc3Cl)C(=O)[C@@H]2[C@H]2C=CC=NN21` gave CYP2C9 act 0.6, CYP2C19 inh 29.6, CYP2C9 inhib 38.2 and CYP2C19 act 0.7.
For C=CCOC(=O)C1=C(C)N=C2SCCC(=O)N2C1c1ccc(OC(=O)c2ccco2)cc1 (stereo not drawn) the results were CYP2C9 act 0.7, CYP2C19 inh 34.5, CYP2C9 inhib 30.2 and CYP2C19 act 0.7.
CCc1ccc(NC(=O)CN2CCc3ccccc3C2)cc1 was read as CYP2C9 act 0.1, CYP2C19 inh 92.3*, CYP2C9 inhib 89.8* and CYP2C19 act 0.1.
For Cc1nc2ncnn2c(C)c1CCC(=O)NCc1ccccc1 the results were CYP2C9 act 1, CYP2C19 inh -3.1, CYP2C9 inhib 4.0 and CYP2C19 act 1.

Source: PubChem BioAssay (Sanford-Burnham Center for Chemical Genomics)
